Source: article PMC11062922 (Nature Chemical Biology, 2023)
Read-outs that look alike come from different tables or passages of the source.

What was measured:
Set-up in all cases: species or system human, MV4-11 + K-562 + COLO205 + SK-N-BE2 + OVCAR-8
ADRBK1 = conditions: read-out: apparent Kd, n = 1
AKT1 = conditions: read-out: apparent Kd, n = 1
AKT2 = conditions: read-out: apparent Kd, compound concentrations: 100 nM and 1000 nM (sheet 'Samples'), n = 1
AKT3 = conditions: read-out: apparent Kd; compound concentrations: 100 nM and 1000 nM (sheet 'Samples'), CATDS: 9.8238280231453798E-2; n = 1
MAP2K1 = conditions: read-out: apparent Kd, compound concentrations: 100 nM and 1000 nM (sheet 'Samples'), n = 1
MAP2K2 = conditions: read-out: apparent Kd, compound concentrations: 100 nM and 1000 nM (sheet 'Samples'), n = 1
MAP4K3 = conditions: read-out: apparent Kd; compound concentrations: 100 nM and 1000 nM (sheet 'Samples'), CATDS: 0.10467989294056; n = 1
NQO1 = conditions: read-out: apparent Kd, compound concentrations: 100 nM and 1000 nM (sheet 'Samples'), n = 1
RIOK2 = conditions: read-out: apparent Kd, compound concentrations: 100 nM and 1000 nM (sheet 'Samples'), n = 1
TP53RK = conditions: read-out: apparent Kd, compound concentrations: 100 nM and 1000 nM (sheet 'Samples'), n = 1
CLK3 = conditions: read-out: apparent Kd; compound concentrations: 100 nM and 1000 nM (sheet 'Samples'), CATDS: 0.62903265036008305; n = 1
MAP2K3 = conditions: read-out: apparent Kd; compound concentrations:100 nM and 1000 nM (sheet 'Samples'); n = 1
MAPK10 = conditions: read-out: apparent Kd; compound concentrations:100 nM and 1000 nM (sheet 'Samples'); n = 1
MAPK11 = conditions: read-out: apparent Kd; compound concentrations:100 nM and 1000 nM (sheet 'Samples'); n = 1
MAPK9 = conditions: read-out: apparent Kd; compound concentrations:100 nM and 1000 nM (sheet 'Samples'); n = 1
MAPKAPK2 = conditions: read-out: apparent Kd; compound concentrations:100 nM and 1000 nM (sheet 'Samples'); n = 1
ADCK3 = conditions: read-out: apparent Kd; compound concentrations: 100 nM and 1000 nM (sheet 'Samples'), CATDS: 0.21121986416857899; n = 1
RIPK2 = conditions: read-out: apparent Kd; compound concentrations: 100 nM and 1000 nM (sheet 'Samples'), CATDS: 0.926895955727292; n = 1
RIPK3 = conditions: read-out: apparent Kd; compound concentrations: 100 nM and 1000 nM (sheet 'Samples'), CATDS: 0.31380158399753799; n = 1
CAMK4 = conditions: read-out: apparent Kd; compound concentrations: 100 nM and 1000 nM (sheet 'Samples'), CATDS: 3.6966464107036197E-2; n = 1
CSNK1A1 = conditions: read-out: apparent Kd; compound concentrations: 100 nM and 1000 nM (sheet 'Samples'), CATDS: 3.77728763052241E-2; n = 1
EPHA7 = conditions: read-out: apparent Kd; compound concentrations: 100 nM and 1000 nM (sheet 'Samples'), CATDS: 3.8645316072732999E-2; n = 1
ILK = conditions: read-out: apparent Kd; compound concentrations: 100 nM and 1000 nM (sheet 'Samples'), CATDS: 0.14244785973502599; n = 1
MAP2K4 = conditions: read-out: apparent Kd; compound concentrations: 100 nM and 1000 nM (sheet 'Samples'), CATDS: 0.186744219541462; n = 1
MCM5 = conditions: read-out: apparent Kd; compound concentrations: 100 nM and 1000 nM (sheet 'Samples'), CATDS: 3.88707631057994E-2; n = 1
MYLK3 = conditions: read-out: apparent Kd; compound concentrations: 100 nM and 1000 nM (sheet 'Samples'), CATDS: 3.9755051907905598E-2; n = 1
NNT = conditions: read-out: apparent Kd; compound concentrations: 100 nM and 1000 nM (sheet 'Samples'), CATDS: 5.0059398656859502E-2; n = 1
PRKCI = conditions: read-out: apparent Kd; compound concentrations: 100 nM and 1000 nM (sheet 'Samples'), CATDS: 3.7397105483333901E-2; n = 1
PYGL = conditions: read-out: apparent Kd; compound concentrations: 100 nM and 1000 nM (sheet 'Samples'), CATDS: 3.7417156320033999E-2; n = 1
STK11 = conditions: read-out: apparent Kd; compound concentrations: 100 nM and 1000 nM (sheet 'Samples'), CATDS: 4.1841672980442002E-2; n = 1
STK26 = conditions: read-out: apparent Kd; compound concentrations: 100 nM and 1000 nM (sheet 'Samples'), CATDS: 3.6848584126752397E-2; n = 1
VDAC3 = conditions: read-out: apparent Kd; compound concentrations: 100 nM and 1000 nM (sheet 'Samples'), CATDS: 3.7908226064931903E-2; n = 1
[1] = compound concentrations:100 nM and 1000 nM (sheet 'Samples')

N#Cc1c(NC(=O)c2cccc3ccccc23)sc2c1CCCC2 [GW620972X]
potency estimated from few doses (ADRBK1; compound concentrations: 100 nM and 1000 nM (sheet 'Samples'), CATDS: 9.9298321917506205E-2): 1570 nM
potency estimated from few doses (AKT1; compound concentrations: 100 nM and 1000 nM (sheet 'Samples'), CATDS: 9.2646573747736397E-2): 1820 nM
potency estimated from few doses (AKT2; CATDS: 0.116273813691737): 1170 nM
potency estimated from few doses (AKT3): 1610 nM
potency estimated from few doses (MAP2K1; CATDS: 9.2730141301733807E-2): 1820 nM
potency estimated from few doses (MAP2K2; CATDS: 9.7397505320664393E-2): 1640 nM
potency estimated from few doses (MAP4K3): 1420 nM
potency estimated from few doses (NQO1; CATDS: 0.121643058614981): 1080 nM
potency estimated from few doses (RIOK2; CATDS: 0.103588865131405): 1440 nM
potency estimated from few doses (TP53RK; CATDS: 8.4192999566122695E-2): 2270 nM

COc1ccc2cc(-c3nc(-c4ccccc4C(C)C)[nH]c3-c3ccncc3)ccc2c1 [SB-660566]
potency estimated from few doses (ADRBK1; compound concentrations: 100 nM and 1000 nM (sheet 'Samples'), CATDS: 0.41489344635778702): 2070 nM
potency estimated from few doses (CLK3): 865 nM

C[C@@H](Cn1ncnn1)Nc1ncc2cc(Oc3ccc(F)cc3F)c(=O)n(C)c2n1 [RO5067310-000]
potency estimated from few doses (ADRBK1; [1]): 2270 nM
potency estimated from few doses (AKT1; [1]): 1750 nM
potency estimated from few doses (MAP2K3): 1770 nM
potency estimated from few doses (MAPK10): 424 nM
potency estimated from few doses (MAPK11): 30.9 nM
potency estimated from few doses (MAPK9): 265 nM
potency estimated from few doses (MAPKAPK2): 3.25 nM

CC(C)S(=O)(=O)c1ccc2nccc(Nc3ccc4scnc4c3)c2c1 [GSK872]
potency estimated from few doses (ADCK3): 483 nM
potency estimated from few doses (RIPK2): 2.51 nM
potency estimated from few doses (RIPK3): 70.7 nM

COc1cc2ncn(-c3cc(OCc4ccccc4C(F)(F)F)c(C(C)=O)s3)c2cc1OC [GSK1030059A]
potency estimated from few doses (ADRBK1; compound concentrations: 100 nM and 1000 nM (sheet 'Samples'), CATDS: 0.14381840818805): 132 nM
potency estimated from few doses (AKT1; compound concentrations: 100 nM and 1000 nM (sheet 'Samples'), CATDS: 4.3697981842120898E-2): 1300 nM
potency estimated from few doses (AKT2; CATDS: 4.5438239597783502E-2): 1180 nM
potency estimated from few doses (CAMK4): 2080 nM
potency estimated from few doses (CSNK1A1): 1950 nM
potency estimated from few doses (EPHA7): 1820 nM
potency estimated from few doses (ILK): 134 nM
potency estimated from few doses (MAP2K1; CATDS: 0.14670729977766001): 128 nM
potency estimated from few doses (MAP2K2; CATDS: 4.5160118472274198E-2): 1190 nM
potency estimated from few doses (MAP2K4): 89.5 nM
potency estimated from few doses (MCM5): 1790 nM
potency estimated from few doses (MYLK3): 1670 nM
potency estimated from few doses (NNT): 933 nM
potency estimated from few doses (NQO1; CATDS: 4.7880082762824801E-2): 1040 nM
potency estimated from few doses (PRKCI): 2010 nM
potency estimated from few doses (PYGL): 2000 nM
potency estimated from few doses (RIOK2; CATDS: 4.6117723123063198E-2): 1130 nM
potency estimated from few doses (STK11): 1450 nM
potency estimated from few doses (STK26): 2100 nM
potency estimated from few doses (TP53RK; CATDS: 4.1477973818590801E-2): 1490 nM
potency estimated from few doses (VDAC3): 1930 nM
